Composite z-score data for 36 compounds are collected here from PubChem BioAssay.

Chain of Torsin-1A-interacting protein 1 (Homo sapiens) (Q5JTV8 whole entry, looked up): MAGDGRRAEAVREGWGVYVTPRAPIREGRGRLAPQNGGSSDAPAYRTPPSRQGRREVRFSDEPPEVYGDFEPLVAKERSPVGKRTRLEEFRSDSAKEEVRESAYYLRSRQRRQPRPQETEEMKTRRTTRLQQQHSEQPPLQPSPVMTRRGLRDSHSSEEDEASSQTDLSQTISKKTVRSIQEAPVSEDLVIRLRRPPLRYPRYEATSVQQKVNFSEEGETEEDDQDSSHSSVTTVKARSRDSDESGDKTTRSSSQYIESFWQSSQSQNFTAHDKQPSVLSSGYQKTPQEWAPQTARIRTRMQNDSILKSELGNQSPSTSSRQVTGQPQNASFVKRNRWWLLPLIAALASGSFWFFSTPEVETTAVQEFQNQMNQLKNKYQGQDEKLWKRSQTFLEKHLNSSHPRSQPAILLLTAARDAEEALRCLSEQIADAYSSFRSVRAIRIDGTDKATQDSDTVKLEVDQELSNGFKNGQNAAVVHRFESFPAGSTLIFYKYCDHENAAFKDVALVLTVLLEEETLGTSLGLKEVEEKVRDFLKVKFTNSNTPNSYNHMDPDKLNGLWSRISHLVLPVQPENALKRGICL

The first assay addresses Torsin-1A-interacting protein 1 (Homo sapiens) (UniProt Q5JTV8). Kind of assay: LAP1 binders from COS7 cell lysate, primary screen, small-molecule microarray, 635/667 nm fluorescence (AID 1116). Conditions: COS7-hLAP1 lysate binding, 635 nm fluorescence, higher = more signal.
Turning to `COc1ccc(-c2cc3c(c(CCc4ccccc4)n2)[Si](C(C)C)(C(C)C)OC3)cn1`, the composite z-score is -0.0389.

`C=CCOC(=O)[C@H]1[C@@H]2C(=O)O[C@@H](c3ccccc3)[C@@H](c3ccccc3)N2[C@@H](c2ccc(OCCOC(=O)[C@@H]3C[C@@H]4C(=O)N[C@@H](CCCCNC(C)=O)C(=O)N4[C@@H]3c3ccc(O)cc3)cc2)[C@]12C(=O)Nc1ccc(I)cc12` registered a composite z-score of 1.65. The compound `COc1ccc(CCNC(=O)[C@@]2(Sc3ccc(C)cc3)CC(=O)N(C3Cc4ccccc4C3)[C@@H]2c2ccc(CO)cc2)cc1` returned a composite z-score of 2.01. The same measure, in the same setting: under `COCCCNC(=O)[C@@]1(Sc2ccc(C)cc2)CC(=O)N(C2CCCCC2)[C@@H]1c1ccc(CO)cc1` stands 0.447; under `COCCCNC(=O)[C@]1(CCS(=O)(=O)c2ccccc2)N=C(c2ccc(OCCCO)cc2)O[C@@H]1c1ccccc1N=[N+]=[N-]`, -0.342.

`CN(C)CCCNC(=O)[C@@H]1c2ccccc2C(=O)N(Cc2ccccc2Cl)[C@H]1c1ccc(CO)cc1` showed a composite z-score of 0.779.

`CO[C@H]1O[C@H](CO)[C@@H](OC(=O)Nc2ccccc2-c2ccccc2)[C@H](OC(=O)Nc2ccc3c(c2)OCO3)[C@H]1OC(=O)Nc1ccc2c(c1)OCO2` had a composite z-score of 1.76. `CCCCCCCCCCC(O)C1C=CC2C(=O)N(C)C(=O)C2N1NC(=O)OC(C)(C)C` (centres undefined) returned a composite z-score of -0.122.

In the next assay the target is Alpha-bungarotoxin (Bungarus multicinctus) (UniProt P60615). Briefly: alpha-bungarotoxin binders on microarray, profiling panel, artefact control for SMM control protein annotation, biochemical, small-molecule microarray, Alexa647 label, 635/667 nm fluorescence (AID 1117). The note with it: alpha-BTX-A647 binding fluorescence, higher = more signal.
Chain of Alpha-bungarotoxin (Bungarus multicinctus) (P60615 whole entry, looked up): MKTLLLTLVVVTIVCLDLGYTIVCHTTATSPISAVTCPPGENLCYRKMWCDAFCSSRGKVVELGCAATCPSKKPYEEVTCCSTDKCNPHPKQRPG
Regarding `COC(=O)c1nc2oc1CC[C@@H](CO)NC(=O)N(C)Cc1cnnn1C[C@H](Cc1ccccc1)NC2=O`, the composite z-score came to 1.25. The same measure, in the same setting: as for `CCOC(=O)C1=CC[C@@H](c2cccc(Cl)c2)N(S(=O)(=O)c2ccc(C)cc2)C1`, the figure is 0.703; as for `C=C(COC)/C(=C/C[C@H](OC(=O)c1ccncc1)c1ccccc1OCCO)c1cnc2ccccc2c1`, 1.04; as for `C[C@@H]1ON(c2ccc(C(=O)OC(C)(C)C)cc2)[C@H](c2ccc(O)cc2)[C@H]1C(=O)N1C(=O)OC[C@H]1Cc1ccccc1`, 0.485. Same read-out and setting: under `CC(C)N1C(=O)C[C@@](C(=O)NCCCN(C)C)(c2ccc([N+](=O)[O-])cc2)[C@H]1c1ccc(CO)cc1` stands 0.942; under `COC(=O)C(CC#Cc1ccc2c(c1)[C@]1(C(=O)N2)[C@H](C(=O)N2CCN(c3ncccn3)CC2)[C@H]2C(=O)O[C@H](c3ccccc3)[C@H](c3ccccc3)N2[C@@H]1c1ccc(OCCO)cc1)C(=O)OC`, 2.21. On the same count and under the same terms, as for `CN(C)CCCNC(=O)[C@@]1(C)c2ccccc2C(=O)N(Cc2ccccc2)[C@H]1c1ccc(CO)cc1`, the figure is -0.358; as for `CC(C)C(=C=CC[C@H](O)c1cccc(OCCO)c1)C[C@H](O)c1cc(Cl)cc(Cl)c1O`, 0.986; as for `COCCCNC(=O)[C@@]1(Cc2ccccc2N=[N+]=[N-])N=C(c2ccc(OCCCO)cc2)O[C@H]1c1ccccc1`, 0.643. On to `COc1ccc([Si](C)(C)[C@@H]2[C@@H](CC(=O)N3Cc4ccccc4C[C@H]3CO)O[C@]3(C(=O)N(Cc4cccc(N5C(=O)c6cccc7cccc5c67)c4)c4ccccc43)[C@H]2C)cc1`, for which the composite z-score was determined as 0.886. The same measure, in the same setting: as for `COc1ccc([Si](C)(C)[C@@H]2[C@@H](CC(=O)N(CCO)Cc3ccccc3)O[C@]3(C(=O)N(Cc4cccc(N5CCOC5=O)c4)c4ccccc43)[C@H]2C)cc1`, the figure is 1.2; as for `CC(=O)c1ccc(C(O)C2C=CC3C(=O)N(c4ccccc4)C(=O)C3N2Nc2ccc(C#N)cc2)cc1` (centres undefined), 1.33; as for `COC1OC[C@]2(C)[C@H]3C4=C(CN2C(=O)OC(C)(C)C)[C@H](C)C(CO)C(CO)C4CC[C@@H]13` (some centres undefined), 2.39. `COCCCNC(=O)[C@@]1(Cc2ccccc2CN=[N+]=[N-])N=C(c2ccc(OCCCO)cc2)O[C@H]1c1ccccc1` gave a composite z-score of 1.52. In turn, `COc1cc(CO)cc(I)c1O[C@H]1C=C(C(=O)NCCO)C[C@@H](NCc2ccc(F)cc2)[C@@H]1O` had a composite z-score of 0.2. Still for that read-out and setting: as for `C=CCC(OC(C)=O)[C@@H]1[C@@H](N(Cc2cccc3ccccc23)C(=O)Cc2ccc(F)cc2)c2cc(OCCCO)ccc2N1C(=O)c1ccc2ccccc2n1` (some centres undefined), the figure is 0.411. As for `[N-]=[N+]=Nc1ccccc1[C@H]1OC(c2ccc(OCCCO)cc2)=N[C@@]1(Cc1ccccc1)C(=O)N1CCCCC1`, the composite z-score stood at 1.53. The same measure, in the same setting: under `O=C(NCc1ccccc1)[C@@H]1c2ccccc2C(=O)N(Cc2ccccc2C(F)(F)F)[C@H]1c1ccc(CO)cc1` stands -0.166. On the same count and under the same terms, under `CC=CC(O)C1C=CC2C(=O)N(c3ccccc3)C(=O)C2N1Nc1ccccc1F` (centres undefined) stands 0.437; under `O=C1O[C@H](c2ccccc2)[C@H](c2ccccc2)N2[C@H]1[C@@H](C(=O)O)[C@]1(C(=O)Nc3ccc(C#CC4=CCCCC4)cc31)[C@H]2c1ccc(O)cc1`, -0.188; under `C=CCOC(=O)[C@H]1[C@@H]2C(=O)O[C@@H](c3ccccc3)[C@@H](c3ccccc3)N2[C@@H](c2ccc(OCCOC(=O)[C@@H]3C[C@@H]4C(=O)N5CCC[C@H]5C(=O)N4[C@@H]3c3ccc(O)cc3)cc2)[C@]12C(=O)Nc1ccc(I)cc12`, 0.881.

Regarding `CCCC[C@@H]1C[C@H]1[C@@H](NC(=O)c1ccccc1)c1ccc(C(F)(F)F)cc1`, the composite z-score was -0.501. Consider `C=C(C)c1cc2c(c(CCCCCC)n1)[Si](C(C)C)(C(C)C)OC2`, for which the composite z-score was -0.676. The same measure, in the same setting: as for `COC(=O)[C@@]1(Cc2ccc(OC)cc2)[C@@H]2C(=CC(=O)[C@H]2CC(=O)C(=O)N(C)C)CN1C(=O)c1ccccc1`, the figure is 0.923. For the compound `COC(=O)c1cn(C[C@@H](Cc2ccccc2)NC(=O)N[C@H](CO)CCc2oc(C(C)=O)c(C(=O)OC)c2C(=O)OC)nn1`, the composite z-score turned out to be 0.177. `COCCOC(=O)N1C(=O)[C@@]2(c3cc(C#CC4(O)CCCCCC4)ccc31)[C@H](c1ccc(O)cc1)N1[C@H](c3ccccc3)[C@H](c3ccccc3)OC(=O)[C@H]1[C@@H]2C(=O)NC[C@H](O)c1ccccc1` returned a composite z-score of 1.76. Same read-out and setting: as for `C=C(C)C1CCC(C(O)C2C=CC3C(=O)N(C)C(=O)C3N2N2CCCCC2)CC1` (centres undefined), the figure is 1.89.

`CC(C)(C)N1CC=CC23O[C@@H]4C=CCOC(=O)[C@@H]4[C@H]2C(=O)N(CCCCCCO)[C@@H]3C1=O` (some centres undefined): the composite z-score was -0.348.

Compound `COc1ccc(-c2cc3c(c(CCc4ccccc4)n2)[Si](C(C)C)(C(C)C)OC3)cn1` returned a composite z-score of 0.104. Still for that read-out and setting: under `C=CCOC(=O)[C@H]1[C@@H]2C(=O)O[C@@H](c3ccccc3)[C@@H](c3ccccc3)N2[C@@H](c2ccc(OCCOC(=O)[C@@H]3C[C@@H]4C(=O)N[C@@H](CCCCNC(C)=O)C(=O)N4[C@@H]3c3ccc(O)cc3)cc2)[C@]12C(=O)Nc1ccc(I)cc12` stands 1.78; under `COc1ccc(CCNC(=O)[C@@]2(Sc3ccc(C)cc3)CC(=O)N(C3Cc4ccccc4C3)[C@@H]2c2ccc(CO)cc2)cc1`, 0.535; under `COCCCNC(=O)[C@@]1(Sc2ccc(C)cc2)CC(=O)N(C2CCCCC2)[C@@H]1c1ccc(CO)cc1`, -0.255. The same measure, in the same setting: under `COCCCNC(=O)[C@]1(CCS(=O)(=O)c2ccccc2)N=C(c2ccc(OCCCO)cc2)O[C@@H]1c1ccccc1N=[N+]=[N-]` stands 2.68; under `CN(C)CCCNC(=O)[C@@H]1c2ccccc2C(=O)N(Cc2ccccc2Cl)[C@H]1c1ccc(CO)cc1`, 1.74. `CO[C@H]1O[C@H](CO)[C@@H](OC(=O)Nc2ccccc2-c2ccccc2)[C@H](OC(=O)Nc2ccc3c(c2)OCO3)[C@H]1OC(=O)Nc1ccc2c(c1)OCO2` showed a composite z-score of 1.25. For the compound `CCCCCCCCCCC(O)C1C=CC2C(=O)N(C)C(=O)C2N1NC(=O)OC(C)(C)C` (centres undefined), the composite z-score turned out to be 0.294.
